Source: PubChem BioAssay
LYPLA1 inh = LYPLA1 inhibitors, primary screen, counter-screen for PME1 inhibitor project, biochemical, fluorescence polarization, FP-Rh probe ABPP; inhibition, % at 5.9 µM; AID 2174, 2009; recombinant LYPLA1; 320,000 tested, 0.16% active; Acyl-protein thioesterase 1 (Homo sapiens), O75608;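 active = inhibition above the mean of all tested compounds plus 3 SD, set per campaign, cut at about 14% in these data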;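 note: inhibitors block serine hydrolase probe labeling of LYPLA1 so polarization falls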
Target sequence (O75608 whole entry, looked up): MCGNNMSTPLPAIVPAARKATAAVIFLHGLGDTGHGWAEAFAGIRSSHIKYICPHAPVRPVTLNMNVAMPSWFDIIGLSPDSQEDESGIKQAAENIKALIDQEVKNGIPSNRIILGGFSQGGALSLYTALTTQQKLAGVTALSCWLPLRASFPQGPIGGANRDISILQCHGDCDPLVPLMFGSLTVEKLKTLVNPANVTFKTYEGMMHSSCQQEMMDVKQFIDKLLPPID
Fam108B counter = mouse Fam108B serine hydrolase inhibitors, primary screen, counter-screen for RBBP9 inhibitor project, biochemical, fluorescence polarization; recombinant Fam108B, FP-Rh probe fluorescence polarization; inhibition, % at 9.51 µM; 300,000 tested, 0.33% active;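 active = inhibition above the screen mean inhibition plus 3 SD, computed separately per campaign, cut at about 18% in these data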;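 note: inhibitors lower polarization as less probe binds the enzyme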
LYPLA2 counter = LYPLA2 inhibitors, primary screen, counter-screen for PME1 inhibitor project, biochemical, fluorescence polarization, FP-Rh probe ABPP; recombinant LYPLA2; inhibition, % at 5.9 µM; 320,000 tested, 0.38% active;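 active = inhibition above the screen-wide mean plus 3 SD, limit set per campaign, cut at about 26% in these data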
Target sequence (O95372 whole entry, looked up): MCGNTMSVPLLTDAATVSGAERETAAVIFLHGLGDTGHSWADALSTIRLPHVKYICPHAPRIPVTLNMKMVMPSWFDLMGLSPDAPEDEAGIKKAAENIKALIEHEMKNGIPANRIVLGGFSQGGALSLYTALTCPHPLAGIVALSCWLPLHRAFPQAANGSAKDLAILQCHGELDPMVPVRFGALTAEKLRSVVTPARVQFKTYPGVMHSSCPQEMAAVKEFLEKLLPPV
PME-1 primary = PME-1 inhibitors via competitive probe labeling, primary screen, biochemical, fluorescence polarization, FP-Rh probe, HTS. 320,000 tested, 0.53% active. recombinant PME-1. Protein phosphatase methylesterase 1 (Homo sapiens), Q9Y570. inhibition, % at 5.9 µM;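 active = inhibition above the campaign mean of all compounds plus 3 SD, cut at about 26% in these data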;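 note: competitive labeling of PME-1 active site by serine hydrolase directed probe; inhibitors block probe labeling so polarization falls and inhibition rises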
GSTO1 counter = inhibitors of recombinant GSTO1, primary screen, counter-screen for RBBP9 inhibitor project, biochemical, fluorescence polarization; Glutathione S-transferase omega-1 (Homo sapiens), P78417; activity-based probe fluorescence polarization; inhibition, % at 5.96 µM; 300,000 tested, 1.1% active; AID 1974, 2009;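 active = inhibition above the campaign mean inhibition plus 3 SD, cut at about 35% in these data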
PREPL inhibitor = PREPL enzyme inhibitors, primary screen, biochemical, fluorescence polarization. Prolyl endopeptidase-like (Homo sapiens), Q4J6C6. 320,000 tested, 0.68% active. inhibition, % at 5.96 µM. recombinant PREPL, fluorescence polarization activity-based probe. AID 2751, 2010; in the data active = inhibition above about 43%
Fam108b inh conf = mouse Fam108b serine hydrolase inhibitors, confirmation, counter-screen for RBBP9 inhibitor project, biochemical, fluorescence polarization, triplicate. shares compounds with Fam108B counter. recombinant Fam108b, FP-Rh probe fluorescence polarization. inhibition, % at 9.51 µM. 930 tested, 44% active. AID 1978, 2009;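 active = inhibition above a limit from the primary screen, the mean over all compounds plus 3 SD, cut at about 19% in these data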;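 note: inhibitors free the probe so polarization falls as inhibition rises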
Fam108b inh = inhibition of mouse Fam108b by HTS hits, late-stage follow-up, biochemical, gel-based ABPP, soluble recombinant form; shares compounds with Fam108B counter; fluorophosphonate probe; inhibition, % at 20 µM; 260 tested, 44% active; AID 588649, 2011; in the data active = inhibition above about 40%
A number is an active result; n = inactive; x = not tested or not shown. A selection: hits, their analogues and other compounds. The true share with any hit is near 1.9%.

SMILES	LYPLA1 inh	Fam108B counter	LYPLA2 counter	PME-1 primary	GSTO1 counter	PREPL inhibitor	Fam108b inh conf	others
CC(=O)c1c(C)[nH]c(C2=NNC(=NCc3ccccc3)SC2)c1C	n	n	n	n	n	n	x
O=C(CN1CCN(S(=O)(=O)c2cccc(F)c2)CC1)NCC1(N2CCOCC2)CCCCC1	n	x	n	n	x	n	x
CC(=O)Oc1cc2c3c(c1)/C(=C1/SC(=S)NC1=O)C(=O)N3C(C)(C)C=C2C	n	19	n	n	n	n	22
O=C(COC(=O)/C=C/c1ccc(Cl)cc1)NC1CCCCCC1	n	x	n	n	x	n	x
CC(=O)Nc1ccc(NC(=O)CN2CCN(c3cccc(C(F)(F)F)c3)CC2)cc1	n	n	n	n	n	n	x
CCOC(=O)C1=C(COC(=O)C2CC(=O)N(c3ccc(CC)cc3)C2)NC(=O)NC1C (stereo not given)	n	x	n	n	x	n	x
CCOc1ccc(CN2CCN(Cc3nc(C(C)C)cs3)CC2CCO)cc1 (stereo not given)	n	n	n	n	n	n	x
CC(C)CC1(C)NC(=O)N(CC(=O)N2C(C)CCCC2C)C1=O (stereo not given)	n	x	n	n	x	n	x
O=C(Nc1ccccc1)O[C@@H]1C[C@H]2CCC(=O)N3CC[C@@H](C1)[C@@H]23	n	n	n	n	n	n	x
COc1cc([N+](=O)[O-])ccc1NC(=O)Nc1ccc2c(c1)OCCO2	n	19	n	n	n	n	n
COc1cc(/C=C(\C#N)c2ccccn2)cc(OC)c1O	n	n	n	n	n	n	x
COc1ccc2c(c1)cc(C(=O)N/N=C/c1c(O)c(C(=O)O)cc3ccccc13)n2C	n	43	n	49	n	n	n
Cc1nn(Cc2ccccc2)c(C)c1NC(=O)c1cc(-c2ccco2)on1	n	n	n	n	n	n	x
CCCC(=O)Nc1sc2c(c1C#N)CCCCC2	n	70	n	n	n	n	n
Cc1ccc([N+](=O)[O-])c(OCCN2CCCCCC2)c1	n	n	n	n	n	n	x
O=[N+]([O-])c1cc(/C=N/Nc2nc3ccccc3[nH]2)c(O)cc1O	n	19	n	n	n	n	n
Cc1cc(Nc2ccc(Cl)cc2)nc(NCc2ccccc2)n1	n	34	n	n	n	n	32	Fam108b inh=45
COc1ccccc1NC(=O)Nc1ccc(NC(=O)c2ccccc2O)cc1	n	21	n	n	n	n	n
CC1CCN(S(=O)(=O)c2ccc(C(=O)Nc3ccccc3-c3nc4ccccc4[nH]3)cc2)CC1	n	29	n	n	n	n	71	Fam108b inh=100
COc1cc(-c2nc(-c3ccc4c(c3)-c3ccccc3S4(=O)=O)c(-c3ccccc3)[nH]2)cc(OC)c1OC	n	29	n	n	n	n	n
Brc1ccc(-c2csc(Nc3nc(-c4ccc(Br)cc4)cs3)n2)cc1	n	50	n	n	n	n	34	Fam108b inh=85
CCCN(Cc1nnc(-c2ccccc2Cl)o1)C(=O)c1cccc(S(=O)(=O)N2CCOCC2)c1	n	n	n	n	n	n	x
C/C(=N\NC(=O)c1ccccc1O)C1C(=O)c2ccccc2C1=O	n	51	n	n	n	n	51
COc1ccc(OC)c(NC(=O)Nc2ccc(Cl)cc2)c1	n	23	n	n	n	n	n
CCN(CC)S(=O)(=O)c1cc(NC(=O)COC(=O)c2sc3ccccc3c2Cl)ccc1C	n	43	n	n	n	n	59	Fam108b inh=90
SMILES	LYPLA1 inh	Fam108B counter	LYPLA2 counter	PME-1 primary	GSTO1 counter	PREPL inhibitor	Fam108b inh conf	others
O=c1oc(-c2ccccc2F)nc2scc(-c3ccccc3)c12	n	55	n	n	n	n	54	Fam108b inh=80
COc1ccc(N/N=C(\C=N\O)C(=O)c2ccc(OC)cc2)cc1	n	47	n	57	n	n	42
O=C(CN1C(=O)NC(Cc2c[nH]c3ccccc23)C1=O)NCCc1ccc(F)cc1 (stereo not given)	n	n	n	n	n	n	x
COc1ccc(-c2nc(SCC(=O)NCc3ccco3)c(-c3ccccc3)[nH]2)cc1OC	n	20	n	n	n	n	n
COc1ccccc1/C=C1\S/C(=N/NC(=O)c2cccc(Br)c2)NC1=O	n	21	n	n	n	n	n
C[C@@H]1CCC[C@]2(O[C@H](CCO)C[C@H](O)[C@H]2O)O1	n	n	n	n	n	n	x
CC(C)(C)c1ccc(C(=O)N2CCC(C(=O)NC3CC3)CC2)cc1	n	n	n	n	n	n	x
CCCSc1nnc(NC(=O)c2sc3nc(-c4cccs4)ccc3c2N)s1	n	22	n	42	n	n	n
Nc1c(Cl)cc(-c2[nH]c3cc(C(=O)NCCO)ccc3c(=O)c2O)cc1Cl	n	29	n	42	n	n	n
COc1ccc(NS(=O)(=O)c2ccc3c(c2)[C@H]2C=CC[C@H]2[C@@H](c2ccc(C(=O)O)cc2)N3)cc1	n	35	n	n	n	n	33	Fam108b inh=n
Cc1ccc(S(=O)(=O)Nc2ccccc2C(=O)Nc2nc(-c3ccc(F)cc3)cs2)cc1	n	24	n	n	n	n	97	Fam108b inh=65
O=C(CN1C(=O)c2ccccc2C1=O)Nc1cccc2cccnc12	n	n	n	n	n	n	x
O=[N+]([O-])c1ccc(O)c(/C=N/n2c(-c3ccccc3)n[nH]c2=S)c1	n	n	n	n	n	n	x
CC1CCCCC12NC(=O)N(CC(=O)OCc1ccc(Br)cc1)C2=O (stereo not given)	n	x	n	n	x	n	x
O=C(O)COc1ccccc1/C=N/Nc1ccc(S(=O)(=O)Nc2ccc(Cl)cc2)cc1[N+](=O)[O-]	n	18	n	50	n	n	24
CC(=O)Nc1ccc(NC(=O)c2cc([N+](=O)[O-])cc([N+](=O)[O-])c2)cc1	n	n	n	n	n	n	x
Cc1csc(NC(=O)c2sc3nc(-c4cccs4)ccc3c2N)n1	n	31	n	45	n	n	n
O=C(CNC(=S)NC(=O)c1ccc(Cl)cc1)c1ccccc1	n	n	n	n	n	n	x
